From PubChem BioAssay AID950 (NMMLSC, 2007)
Screen size: about 190,000 compounds; about 120 (0.063%) were called active. Rule as the data show it: active = inhibition above about 40%; inconclusive = no clear call, values can overlap the other calls; inactive = below that. Many of the other results were omitted from the sample, so actives are more common in it than they were.

Each compound was assayed against Apoptosis regulator Bcl-2 (Homo sapiens) (UniProt P10415) (assay: Bcl-2 and Bim peptide interaction disruptors – biochemical, multiplexed, human Bcl-2 family, primary screen (AID 950;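 also: 0% = no compound wells with probe peptide and 100% = reference peptide inhibitor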)). Settings: Bead-based flow cytometry, Bim peptide-Bcl-2 binding; at 10 µM; hits give high values.
Chain of Apoptosis regulator Bcl-2 (Homo sapiens) (P10415 whole entry, looked up): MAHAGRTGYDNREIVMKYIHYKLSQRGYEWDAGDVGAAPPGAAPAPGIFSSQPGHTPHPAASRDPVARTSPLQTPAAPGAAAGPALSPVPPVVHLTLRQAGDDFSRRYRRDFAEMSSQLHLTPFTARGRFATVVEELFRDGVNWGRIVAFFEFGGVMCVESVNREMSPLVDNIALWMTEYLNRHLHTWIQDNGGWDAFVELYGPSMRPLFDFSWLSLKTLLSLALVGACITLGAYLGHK

inhibition, inactive:
CN(CC(=O)Nc1ccccc1F)CC(=O)Nc1ccccc1Br -5%
CCCn1c(C)cc(/C=C(\C#N)C(=O)OCC(=O)Nc2cc(OC)c(OC)c(OC)c2)c1C -6%
CN1CCN(CC(=O)Nc2cccc([N+](=O)[O-])c2)CC1 -1%
Cn1c(=N)n(CC(O)c2cccs2)c2ccccc21 (stereo unspecified) -1%
O=C(Oc1c(-c2ccco2)oc2ccccc2c1=O)c1cccnc1 -4%
Clc1ccc(CSc2nnc(/C=C/c3ccccc3)o2)c(Cl)c1 -8%
COc1ccc(N2CCN(C(=O)C3CCN(S(=O)(=O)c4ccc(C)cc4)CC3)CC2)cc1 2%
O=C(c1ccc(Br)o1)N(c1ccccn1)C1CCCCC1 -16%
CCCCN(C(=O)COc1ccc(NC(C)=O)cc1)C1CCS(=O)(=O)C1 (stereo unspecified) -3%
COCCCNCCOCCOc1ccc(Cl)cc1Br 1%
O=C(CNCc1ccco1)Nc1cc(S(=O)(=O)N2CCOCC2)ccc1N1CCCC1 -2%
O=C(CSc1ccc(C(F)(F)F)cc1[N+](=O)[O-])NCCOc1ccccc1 -7%
Cc1cc(C)c(C2C3=C(Nc4c2c(C)nn4-c2ccccn2)c2ccccc2C3=O)c(C)c1 (stereo unspecified) -2%
COc1ccc(Cl)cc1NC(=O)COC(=O)C(CC(C)C)N1C(=O)C2CC=CCC2C1=O (stereo unspecified) -9%
Cc1ccc(-c2nc(C#N)c(NCCCn3ccnc3)o2)cc1 -2%
CCN(CC)CCOC(=O)c1ccc(NC(=O)CNC(=O)c2ccccc2)cc1 -4%
Cc1ccnc(NC(=O)C(C)N2C(=O)c3ccccc3C2=O)c1 (stereo unspecified) 0%
NS(=O)(=O)c1ccc(NC(=O)COC(=O)C2(c3ccc(F)cc3)CCCC2)cc1 -9%
C#CCOCCOCCOCCNc1nc(N2CCN(C(=O)[C@H](C(C)C)n3cc(CCO)nn3)CC2)nc(N2CCN(C(=O)[C@H](C(C)C)n3cc(CCO)nn3)CC2)n1 -3%
Cc1ccc(NC(=O)N2CCSc3ccccc32)cc1 -1%
CS(=O)(=O)N(Cc1ccccc1Cl)c1ccc(C(=O)NCc2cccnc2)cc1 -4%
COc1c(C)cc(C(=O)C2CCCN(S(=O)(=O)c3c(C)noc3C)C2)cc1C (stereo unspecified) 0%
COCCN(C(=O)C(C)C)c1nnc(-c2ccc(C(C)(C)C)cc2)s1 -5%
CCOC(=O)c1[nH]cnc1C(=O)Nc1ccccc1C 1%
COc1cc(OC)c(C(=O)OC(C)C(=O)Nc2cc(C(F)(F)F)ccc2Cl)cc1OC (stereo unspecified) -3%
CCn1c(=O)cc(SCC(=O)NCCC2=CCCCC2)c2ccccc21 8%
Cn1ncc(N2CCN(S(=O)(=O)c3ccc(Br)cc3)CC2)c(Cl)c1=O -9%
O=C(NCC1CCCO1)/C(=C/c1ccc(Cl)cc1)NC(=O)c1ccccc1 (stereo unspecified) -5%
COc1cccc(NC(=O)CN(C)CC(=O)Nc2ccc3c(c2)CCC3)c1 0%
CC(C)(CNC(=O)c1ccc(Cl)c(S(=O)(=O)N2CCc3ccccc3C2)c1)N1CCOCC1 0%
COCCC(=O)Nc1ccc2c(c1)CN(C(=O)CCOC)CC2 -4%
Cc1cc(C)cc(N(CC(=O)NCCSCc2ccco2)S(C)(=O)=O)c1 -7%
Cc1ccc(Cl)cc1NC(=S)N(CCN(C)C)Cc1cccs1 -4%
C=CCOc1ccc(/C=N/NC(=O)C(C)Sc2ccccn2)cc1OCC (stereo unspecified) -6%
O=C(CC1CCCCC1)NCc1ccco1 -4%
Cc1ccc(/C=N/NC(=O)CNC(=O)COc2ccccc2)o1 -10%
Cc1ccc(NC(=O)CCC(=O)N/N=C/c2ccco2)c(C)c1 -6%
CC(=O)N1CC(C)c2scc(C)[n+]2-c2ccccc21 (stereo unspecified) 2%
CC(C)c1ccc(C2C(C#N)=C(N)Oc3c2oc(CO)cc3=O)cc1 (stereo unspecified) -2%
CCOC(=O)c1sc(NC(=O)CSc2nc(O)c(Cc3ccccc3)c(=O)[nH]2)nc1C 0%
c1ccc(Cc2cc[n+](Cc3ccccc3)cc2)cc1 0%
CN(NC(=O)C1CC(=O)N(c2ccccc2)C1)C1=NS(=O)(=O)c2ccccc21 (stereo unspecified) -2%
CN(C)c1ccc(/C=N\S(=O)(=O)c2ccccc2)cc1 2%
Cc1ccc(OC(=O)CCC(=O)Nc2ccc(Br)cc2)cc1 0%
O=C(CN1CCN(c2ncccn2)CC1)Nc1ccccc1C(F)(F)F -2%
O=C(c1cccc(S(=O)(=O)N2CCCC2)c1)N(Cc1ccco1)C1CCS(=O)(=O)C1 (stereo unspecified) -3%
CC(Sc1nnnn1C1CCCCC1)C(=O)O (stereo unspecified) -2%
O=C(c1ccc(N2CCOCC2)c([N+](=O)[O-])c1)N1CCN(S(=O)(=O)c2cccs2)CC1 0%
O=C(COc1ccc(Cl)cc1)NCc1nnc(SCC(=O)NCC2CCCO2)o1 (stereo unspecified) -2%
CCN1CCc2nc(NC(=O)c3cc(F)c(F)cc3Cl)sc2C1 -5%
COCCCNC(NC(=O)c1ccc(OC)cc1)C(Cl)(Cl)Cl (stereo unspecified) 0%
COc1ccc(NC(=S)NCc2cccs2)c(OC)c1 -4%
N/C(=N\OC(=O)c1ccc([N+](=O)[O-])cc1)c1ccccn1 -3%
CCOC(=O)C1CCCN(C(=O)/C=C/c2ccc(OC)cc2)C1 (stereo unspecified) -3%
COc1ccc(/C(C)=N/Nc2cc(C(F)(F)F)ccc2Cl)c(OC)c1 2%
COc1ccc(NC(=S)Nc2ccc(S(N)(=O)=O)cc2)c(C)c1 -4%
S=C(NCc1ccco1)Nc1ccc2c(c1)OCCO2 -1%
CCOC(=O)C(C)n1nc(-c2ccccc2)c2ccccc2c1=O (stereo unspecified) -1%
COc1cccc(CN(C)CC(=O)NCc2ccccc2Cl)c1OC 0%
CC(O)c1nc2ccccc2n1Cc1ccc([N+](=O)[O-])cc1 (stereo unspecified) -5%
COc1ccc(C(CCN(Cc2ccc(OC)c(OC)c2)C(=O)CCl)c2ccccc2)cc1 (stereo unspecified) -6%
O=C(CCC(=O)N1CCCC1)Nc1ccc([N+](=O)[O-])cc1 -2%
CC1CN(S(=O)(=O)c2ccc(C(=O)Nc3sccc3C(N)=O)cc2)CC(C)O1 (stereo unspecified) 1%
Cc1nnc(N/N=C/C2CC=CCC2)[nH]c1=O (stereo unspecified) 2%
O=C1CCCC2=C1C(c1cccs1)CC(=O)N2c1ccc(F)cc1 (stereo unspecified) 4%
CC(=O)Nc1ccc(S(=O)(=O)NC2(C(F)(F)F)C(=O)Nc3c2c(=O)[nH]c(=O)n3Cc2ccccc2)cc1 (stereo unspecified) -4%
CC12CN(NC(=O)c3ccc(Cl)cc3)C3(C#N)CC1CCC23C (stereo unspecified) 0%
Nc1nc(SCC(=O)N2CCN(S(=O)(=O)c3ccc(Cl)cc3)CC2)n[nH]1 -1%
CCOc1ccc(NC(=O)c2ccc(CSc3nnnn3C)cc2)cc1 -9%
CCC(=O)Nc1ccc(C(=O)N2CCN(C(=O)c3ccco3)CC2)cc1 3%
CCN(CC)CCCNC(=O)Cn1cnc2sc(C)c(S(=O)(=O)N3CCN(c4ncccn4)CC3)c2c1=O -3%
CCN(CC)c1ccc2c(Nc3ccccc3)c(C=O)c(=O)oc2c1 -4%
O=C(NCc1ccc(Cl)cc1)NCc1ccc(Cl)cc1 -4%
CC(CC(=O)C1C(C)C=CCC1(C)C)NNC(N)=O (stereo unspecified) -3%
CCc1nnc(NC(=O)CCN(c2ccc(C)cc2)S(=O)(=O)c2ccccc2)s1 0%
CCOC(=O)CNC(=O)/C=C/c1c(Cl)cccc1Cl 4%
CC1COc2ccccc2N1S(=O)(=O)c1ccccc1 (stereo unspecified) -1%
Cc1cc(Cl)c(S(=O)(=O)NCCC(=O)O)cc1OCC(N)=O -7%
COc1ccccc1-n1ccnc1SCC(=O)NC(C)(C)C -11%
O=C(O)CCCCCNc1ncnc2ccc(Br)cc12 3%
CCOc1ccc(-c2ccc(SCC(=O)N3CCOCC3)nn2)cc1 -3%
O=C(NN1C(=O)C2C3C=CC(C3)C2C1=O)c1ccco1 (stereo unspecified) -4%
CC1(C)OC(=O)C(=CSc2ccc(C(C)(C)C)cc2)C(=O)O1 -3%
CSc1ccc(/C=N/NC(=O)c2cccc(Cl)c2)cc1 -7%
O=C(Nc1cccc(F)c1)N1C2CCC1CC(O)(c1cccnc1)C2 (stereo unspecified) 0%
CCN(CC(=O)NCc1cccs1)C(=O)c1ccccc1F 1%
C/C(=N\NC(=S)NC(C)C)c1ccc(C(C)(C)C)cc1 -4%
O=C(COC(=O)Cn1cnc2ccccc21)Nc1cccc2c1C(=O)c1ccccc1C2=O -1%
Cc1cccc(Nc2nc3c(S(=O)(=O)c4ccccc4)nnn3c3ccccc23)c1C 0%
CC(=O)c1c(C)[nH]c(C(=O)OCC(=O)NCCC(C)C)c1C -3%
CCOC(=O)Cn1nnnc1C -3%
COC(=O)Cc1ccc(OCC(=O)Nc2ccc(OC(F)(F)F)cc2)cc1 -5%
O=C(NCc1ccccc1)C1=C[C@@H](C2CCCCC2)C[C@@H](OCc2ccc(CO)cc2)O1 -1%
C=CS(=O)c1sc(Cl)c(N2CCOCC2)c1[N+](=O)[O-] (stereo unspecified) 14%
C/C(=N\NC(=O)c1cccnc1)c1ccc(-n2ccnc2)cc1 -4%
C=CCc1ccccc1OCC(=O)N/N=C/c1ccccc1OCC -4%
COCCOC(=O)c1c(C)oc2cc(Br)c(OCC(N)=O)cc12 0%
CN(c1ccccc1)c1nc(N)c([N+](=O)[O-])c(NCc2ccco2)n1 -2%
CC(NC(=S)Nc1ccccc1)C1COc2ccccc2O1 (stereo unspecified) -6%
Cc1sc2c(c1C)c(=O)n(-c1ccccc1)c(=O)n2CC(=O)NCC1CCCO1 (stereo unspecified) 1%
Cc1ccc(NC(=S)NC(=O)/C=C/c2ccc(Cl)cc2)cc1 -10%
COc1ccc(C(=O)C2CCCN(Cc3cccn3-c3ccccn3)C2)c(C)c1 (stereo unspecified) 0%
CCOc1ccc(NC(=S)N2CCCCCC2)cc1 -6%
Cn1cc(CCC(=O)N2CCCC(C(=O)c3ccc(C(C)(C)C)cc3)C2)cn1 (stereo unspecified) -5%
O=C(/C=C/c1ccccc1Cl)Nc1ccc(S(=O)(=O)Nc2ncccn2)cc1 -1%

inhibition, active:
Cc1cc(Cl)c(S(=O)(=O)NCC2CCCO2)cc1OCC(N)=O (stereo unspecified) 79%
